This passage reports z-score and composite z-score results from PubChem BioAssay.

The nature of experiment [1]: HepG2 liver cancer cell viability effects, profiling panel, resazurin fluorescence, 24 h, PK04 Diversity Set (AID 1172). Particulars: higher = more signal.
The nature of experiment [2]: basal S. cerevisiae growth modulation, no modifier, primary screen, OD600, strain BY4716, 24 h, basal condition (AID 1173). Particulars: OD600, 24 h, higher = more signal, called active from +8 up or from −8 down.
Experiment [3] is described as follows: MM1S myeloma cell viability, profiling panel, resazurin fluorescence, basal, 24 h, PK04 Diversity Set (AID 1174).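 Further: MM1S multiple myeloma cell line.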 Particulars: higher = more signal, called active from +8 up or from −8 down. For orientation: Resazurin is reduced to fluorescent resorufin, in cell work by metabolically active cells.
Experiment [4] addresses Dihydroorotate dehydrogenase (quinone), mitochondrial (Plasmodium falciparum (isolate 3D7)) (UniProt Q08210). As to the kind of experiment: PfDHODH enzyme inhibitors, primary screen, biochemical, C-terminal His tag, absorbance 600 nm (AID 1175).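 Further: recombinant parasite enzyme with a five histidine tag at its C terminus.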 As to conditions: DCIP absorbance 600 nm, higher = more signal, called active from +8 up or from −8 down.
The nature of experiment [5]: P. aeruginosa biofilm formation inhibitors, primary screen, strain PAO1, LB-PBS medium, absorbance 600 nm (AID 1176). As to conditions: P. aeruginosa PAO1 growth/biofilm, A600, 12 h; higher = more signal.
Experiment [6] can be described thus: S. cerevisiae RM11-1a growth modifiers, primary screen, strain RM11-1a, OD600, basal, 24 h (AID 1177).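 Further: cultures grown under basal conditions with no added stressor.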 As to conditions: OD600, 24 h, higher = more signal, called active from +8 up or from −8 down.
Experiment [7] is described as follows: E. coli acrAB mutant growth effects, primary screen, E. coli filamentation inducers, strain DRC39, OD650, 24 h (AID 1178).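 Further: growth measured as culture turbidity by optical density at 650 nm.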 As to conditions: higher = more signal, called active from +8 up or from −8 down.
Experiment [8] is described as follows: E. coli acrAB mutant growth effects, primary screen, E. coli filamentation inducers, strain DRC39, OD650, 48 h (AID 1179).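 Further: screen aims at cell division blockers that make cells filament.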 As to conditions: E. coli DRC39 delta-acrAB growth, higher = more signal, called active from +8 up or from −8 down.
A short description of experiment [9]: RPMI8226 myeloma cell viability, profiling panel, resazurin fluorescence, basal, 24 h, PK04 Diversity Set (AID 1180).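 Further: RPMI8826 multiple myeloma cell line at 5000 cells per well.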 Particulars: higher = more signal.
The target in experiment [10] is E3 ubiquitin-protein ligase XIAP (Homo sapiens) (UniProt P98170). As to the kind of experiment: XIAP binders, primary screen, biophysical, small-molecule microarray, fluorescence 635 nm (AID 1181).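 Further: score merges 667 nm emission and signal to noise over triplicate slides.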 As to conditions: small-molecule microarray binding, higher = more signal.
Chain of E3 ubiquitin-protein ligase XIAP (Homo sapiens) (P98170 whole entry, looked up): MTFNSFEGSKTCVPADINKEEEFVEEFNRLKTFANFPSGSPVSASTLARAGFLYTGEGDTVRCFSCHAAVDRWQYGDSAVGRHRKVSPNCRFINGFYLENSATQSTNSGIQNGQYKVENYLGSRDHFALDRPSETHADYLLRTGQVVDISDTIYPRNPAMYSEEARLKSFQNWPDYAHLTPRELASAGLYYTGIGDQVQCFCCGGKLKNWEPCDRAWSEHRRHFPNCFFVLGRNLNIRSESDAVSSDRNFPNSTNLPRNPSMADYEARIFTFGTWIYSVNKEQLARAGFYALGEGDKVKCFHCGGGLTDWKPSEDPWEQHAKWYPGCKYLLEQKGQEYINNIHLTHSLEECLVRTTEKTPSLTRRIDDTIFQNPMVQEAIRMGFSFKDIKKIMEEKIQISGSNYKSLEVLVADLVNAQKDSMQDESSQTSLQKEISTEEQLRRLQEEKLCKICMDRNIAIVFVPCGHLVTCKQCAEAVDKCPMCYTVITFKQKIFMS
In experiment [11] the test system is XIP peptide (Xip251-270) binding. The experiment can be described thus: small-molecule binders of XIP peptide, primary screen, biochemical, small-molecule microarray, fluorescence 635/667 nm, 0.1 µg/mL protein (AID 1182). Particulars: fluorescent protein binding, 635 nm, higher = more signal, called active from +8 up or from −8 down.
The subject of the next experiment is XIP peptide (Xip251-270). As to the kind of experiment: small-molecule binders of XIP peptide, primary screen, biochemical, small-molecule microarray, fluorescence 635/667 nm, 0.5 µg/mL protein (AID 1183). As to conditions: small-molecule microarray binding, fluorescence 635 nm; higher = more signal.
A short description of experiment [12]: Plasmodium falciparum growth inhibition, primary screen, strain 3D7, DAPI fluorescence, 100 nL (AID 1184).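 Further: parasites grown inside human red blood cells in medium with human serum.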 Particulars: P. falciparum 3D7 growth, 3 d, higher = more signal.
For experiment [13], the target named is Homeobox protein Hox-A13 (Mus musculus) (UniProt Q62424). As to the kind of experiment: inhibitors of HoxA13-DNA binding, primary screen, biochemical, fluorescence polarization, labeled oligonucleotide (AID 1185). As to conditions: 15 min, higher = more signal, called active from +8 up or from −8 down. In general terms: In fluorescence polarisation assays a small probe gives low polarisation when free and higher when bound to something large.
Chain of Homeobox protein Hox-A13 (Mus musculus) (Q62424 whole entry, looked up): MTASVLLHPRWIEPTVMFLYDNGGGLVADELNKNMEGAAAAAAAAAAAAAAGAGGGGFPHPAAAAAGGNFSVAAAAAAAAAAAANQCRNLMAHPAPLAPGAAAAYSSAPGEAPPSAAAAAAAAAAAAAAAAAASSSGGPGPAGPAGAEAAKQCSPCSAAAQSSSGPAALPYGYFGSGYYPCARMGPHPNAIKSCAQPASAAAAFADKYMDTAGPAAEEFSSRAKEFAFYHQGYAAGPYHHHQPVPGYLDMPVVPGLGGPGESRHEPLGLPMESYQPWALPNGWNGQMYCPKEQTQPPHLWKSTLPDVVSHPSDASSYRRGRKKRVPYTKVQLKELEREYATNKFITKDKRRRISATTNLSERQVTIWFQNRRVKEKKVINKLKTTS

A short description of experiment [14]: inhibitors of hydroxyurea-induced Chk1 phosphorylation, primary screen, imaging, HeLa, phospho-Chk1 antibody, percent positive cells (AID 1186). As to conditions: hydroxyurea-induced phospho-Chk1 immunofluorescence imaging, higher = more signal.
Experiment [15] can be described thus: inhibitors of hydroxyurea-induced Chk1 phosphorylation, primary screen, imaging, HeLa, phospho-Chk1 nuclear intensity (AID 1187). As to conditions: hydroxyurea-induced phospho-Chk1 immunofluorescence imaging, higher = more signal.

Active and inactive are the calls of the source. Unless noted, how the calls were made is not given here.

Chain of Dihydroorotate dehydrogenase (quinone), mitochondrial (Plasmodium falciparum (isolate 3D7)) (Q08210 whole entry, looked up): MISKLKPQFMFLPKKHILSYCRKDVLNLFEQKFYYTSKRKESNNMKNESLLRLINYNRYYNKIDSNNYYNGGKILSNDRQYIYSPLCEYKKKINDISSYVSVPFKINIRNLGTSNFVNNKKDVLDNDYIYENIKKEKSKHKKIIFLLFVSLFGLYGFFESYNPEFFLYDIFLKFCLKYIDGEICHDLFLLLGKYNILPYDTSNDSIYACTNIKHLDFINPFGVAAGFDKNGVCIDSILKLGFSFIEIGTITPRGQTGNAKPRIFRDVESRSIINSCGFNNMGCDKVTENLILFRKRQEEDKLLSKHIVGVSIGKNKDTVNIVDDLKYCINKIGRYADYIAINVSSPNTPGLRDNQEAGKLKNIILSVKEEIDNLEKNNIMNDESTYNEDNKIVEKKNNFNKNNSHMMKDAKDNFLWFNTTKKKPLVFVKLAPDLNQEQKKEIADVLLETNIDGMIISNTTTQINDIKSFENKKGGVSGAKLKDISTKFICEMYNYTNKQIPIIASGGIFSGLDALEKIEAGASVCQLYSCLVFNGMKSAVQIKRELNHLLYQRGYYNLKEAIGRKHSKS

As for `O=C1OCCC=C[C@H]2OC34C=CCN(c5ccc6ccccc6c5)C(=O)[C@H]3N(CCCCCCO)C(=O)[C@@H]4C12` (some centres undefined), the z-score was 0.523 in experiment [1]; -0.546 (inactive) in experiment [2]; -0.0449 (inactive) in [3]; -0.497 (inactive) in experiment [5]; 0.522 (inactive) in experiment [6]; 0.982 (inactive) in experiment [7]. For the same compound, the z-score is 1.29 (inactive) in experiment [8]; 0.868 in [9]; 0.0888 in experiment [12]; -5.18 (inactive) in [13]; 0.183 (inactive) in [14]; 0.399 (inactive) in [15]. The composite z-score was 0.401 (inactive) in experiment [4], -0.0953 in [10], -0.0517 (inactive) in experiment [11] and 0.79 with XIP peptide (Xip251-270).

For `C=C(COC)C(=O)CC[C@@H](OC(=O)c1ccccc1-c1ccccc1C(=O)O)c1ccc(CO)o1`, the z-score in experiment [1] was -0.731; in [2] it was -17.9 (active); in experiment [3] it was -0.0674 (inactive); in [5] it was 0.85 (inactive); in [6], -21.6 (active); in experiment [7] it was 0.163 (inactive). In addition, the z-score in [8] was -0.171 (inactive); in experiment [9], 0.62; in experiment [12], 1.47; in [13] it was -4.32 (inactive); in experiment [14] it was 1.37 (inactive); in experiment [15] it was 0.477 (inactive). In addition, the composite z-score was -6.3 (inactive) in [4], 0.294 in experiment [10], -0.5 (inactive) in experiment [11] and 0.633 with XIP peptide (Xip251-270).

`C=CCC(OC(C)=O)[C@@H]1[C@@H](N(Cc2ccc(-c3cccc(C(F)(F)F)c3)o2)C(=O)c2ccc(C)cc2)c2cc(OCCCO)ccc2N1C(=O)c1ccc2ccccc2n1` (some centres undefined): the z-score in experiment [1] was 0.347; in [2] it was -0.304 (inactive); in experiment [3] it was 0.0003 (inactive); in [5], -0.325 (inactive); in experiment [6] it was -0.0057 (inactive); in experiment [7], -0.379 (inactive). Besides, the z-score in experiment [8] was 0.317 (inactive); in experiment [9] it was -0.37; in experiment [12], -0.537; in [13] it was -0.918 (inactive); in experiment [14], -0.51 (inactive); in [15] it was -0.703 (inactive). In addition, the composite z-score was -1.35 (inactive) in experiment [4], 0.265 in [10], -0.0348 (inactive) in experiment [11] and -0.789 in the experiment with XIP peptide (Xip251-270).

Regarding `O=C(NCC(F)(F)F)[C@@H]1c2ccccc2C(=O)N(Cc2ccccc2)[C@H]1c1ccc(CO)cc1`, the z-score in experiment [1] is -0.699; in experiment [2], -0.0657 (inactive); in [3] it was -0.294 (inactive); in experiment [5], -0.0654 (inactive); in [6], 0.0566 (inactive); in [7], 0.126 (inactive). In addition, the z-score in [8] is 0.606 (inactive); in experiment [9], 0.368; in [12], -0.778; in experiment [13], -1.25 (inactive); in [14], -0.571 (inactive); in experiment [15], -0.801 (inactive). The composite z-score in experiment [4] is -1.09 (inactive); in [10], -0.239; in experiment [11] it was 0.377 (inactive); with XIP peptide (Xip251-270), -0.396.

Regarding `[N-]=[N+]=NCc1ccccc1C[C@]1(C(=O)NCc2ccccc2)COC(c2ccc(OCCCO)cc2)=N1`, the z-score in experiment [1] was -1.89; in experiment [2], 1.55 (inactive); in [3], -5.64 (inactive); in [5], 0.385 (inactive); in [6], 3.06 (inactive); in experiment [7] it was 1.45 (inactive). Also, the z-score was 0.376 (inactive) in experiment [8]; -4.15 in [9]; -2.45 in experiment [12]; -6.24 (inactive) in experiment [13]; -0.403 (inactive) in [14]; -0.737 (inactive) in [15]. Also, the composite z-score was 1.1 (inactive) in [4], 0.488 in experiment [10], 0.395 (inactive) in [11] and 0.689 with XIP peptide (Xip251-270).

For `COc1ccc(C#Cc2ccc3c(c2)[C@]2(C(=O)N3)[C@H](C(=O)N3CCN(c4ncccn4)CC3)[C@H]3C(=O)O[C@H](c4ccccc4)[C@H](c4ccccc4)N3[C@@H]2c2ccc(O)cc2)cc1`, the z-score in [1] was -0.795; in experiment [2], 0.21 (inactive); in experiment [3], 0.0492 (inactive); in experiment [5], 0.999 (inactive); in experiment [6], 0.881 (inactive); in experiment [7], -0.423 (inactive). The z-score was 0.182 (inactive) in [8]; 0.225 in experiment [9]; -1.08 in experiment [12]; -0.983 (inactive) in [13]; -0.247 (inactive) in experiment [14]; -0.298 (inactive) in experiment [15]. Further, the composite z-score is -3.34 (inactive) in experiment [4], -0.0149 in experiment [10], -0.219 (inactive) in experiment [11] and 0.734 with XIP peptide (Xip251-270).

Consider `C=CCN1C(=O)[C@]2(COC(c3ccc(OCCCO)cc3)=N2)Cc2ccccc21`, for which the z-score in [1] was 0.653; in experiment [2] it was -1.8 (inactive); in experiment [3] it was -0.99 (inactive); in [5], 0.286 (inactive); in experiment [6], -0.675 (inactive); in [7], 0.695 (inactive). Also, the z-score was 1.54 (inactive) in experiment [8]; -0.126 in experiment [9]; -2.19 in experiment [12]; -4.31 (inactive) in [13]; -0.455 (inactive) in experiment [14]; -0.398 (inactive) in [15]. For the same compound, the composite z-score was -1.5 (inactive) in experiment [4], 0.0933 in [10], 2.53 (inactive) in experiment [11] and 0.797 in the experiment on XIP peptide (Xip251-270).

As to `COCCOC(=O)N1C(=O)[C@@]2(c3cc(C#CC4=CCCCC4)ccc31)[C@H](C(=O)N1CCN(c3ncccn3)CC1)[C@H]1C(=O)O[C@H](c3ccccc3)[C@H](c3ccccc3)N1[C@@H]2c1ccc(OCCO)cc1`, the z-score is 0.156 in experiment [1]; 1.31 (inactive) in experiment [2]; 0.162 (inactive) in experiment [3]; 3.13 (inactive) in experiment [5]; 1.69 (inactive) in [6]; 0.208 (inactive) in [7]. Besides, the z-score in experiment [8] was -0.564 (inactive); in experiment [9], -0.147; in [12], -2.08; in [13], 1.96 (inactive); in experiment [14], 0.0924 (inactive); in experiment [15], 0.501 (inactive). Besides, the composite z-score in experiment [4] was -0.204 (inactive); in [10] it was -0.0389; in experiment [11], 0.499 (inactive); in the experiment with XIP peptide (Xip251-270), 0.463.

Take `C=C(COC)C(=O)CC[C@H](OC(=O)c1cccnc1)c1ccccc1OCCO`: the z-score in [1] was -0.577; in experiment [2] it was -0.332 (inactive); in experiment [3], -3.06 (inactive); in experiment [5] it was 1.45 (inactive); in experiment [6], -0.511 (inactive); in experiment [7] it was -0.438 (inactive). The z-score in [8] is -0.285 (inactive); in experiment [9], -2.92; in experiment [12] it was -3.02; in experiment [13], -4.46 (inactive); in experiment [14], 0.735 (inactive); in experiment [15], 0.565 (inactive). The composite z-score is -0.414 (inactive) in [4], -0.0143 in experiment [10], -0.0123 (inactive) in experiment [11] and 0.444 with XIP peptide (Xip251-270).
